Compound activity as filed in PubChem.
DT40 TDP1 no CPT = qHTS for Inhibitors of human tyrosyl-DNA phosphodiesterase 1 (TDP1): qHTS in cells in absence of CPT; Potency, µM (titrated, usually from 46.2 µM), most hits filed as inhibitors; DT40 Tdp1-/- hTDP1 cells, no CPT, ATP luminescence, 48 h; AID 686978, 2013; actives 15% (n = 420,000); note: nearly all actives have a fitted effect of over 55% in size
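No-CPT arm: Tdp1-/-;hTDP1 DT40 cells (400/well) plus compounds, incubated ≥48 hr at 37 °C. Readout CellTiter-Glo luminescence.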
HT1080-NT tox = qHTS for induction of synthetic lethality in tumor cells producing 2HG: qHTS for the HT-1080-NT fibrosarcoma cell line. Potency, µM (highest dose often 46.1 µM), actives largely listed as cytotoxic. actives 1.6% (n = 360,000). HT-1080-NT fibrosarcoma viability, CellTiter-Glo ATP luminescence, 48 h;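 note: NT is the 2HG producing partner of a matched IDH1 knockdown line; nearly all actives have a fitted effect of over 55% in size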
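750 cells/well, RPMI + 5% FBS; 2 h settle, compound pin-transfer, 48 h at 37 degrees C. CellTiter-Glo 10 min RT, luminescence. Normalized to DMSO and media-only wells.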
12-LOX inh = Primary qHTS assay for inhibitors of human arachidonate 12S-lipoxygenase (ALOX12): Round 2; purified 12hLO, xylenol orange hydroperoxide absorbance; Potency, µM (highest dose often 108 µM), hits mostly inhibitors; actives 1.1% (n = 580,000)
Target sequence (P18054 whole entry, looked up): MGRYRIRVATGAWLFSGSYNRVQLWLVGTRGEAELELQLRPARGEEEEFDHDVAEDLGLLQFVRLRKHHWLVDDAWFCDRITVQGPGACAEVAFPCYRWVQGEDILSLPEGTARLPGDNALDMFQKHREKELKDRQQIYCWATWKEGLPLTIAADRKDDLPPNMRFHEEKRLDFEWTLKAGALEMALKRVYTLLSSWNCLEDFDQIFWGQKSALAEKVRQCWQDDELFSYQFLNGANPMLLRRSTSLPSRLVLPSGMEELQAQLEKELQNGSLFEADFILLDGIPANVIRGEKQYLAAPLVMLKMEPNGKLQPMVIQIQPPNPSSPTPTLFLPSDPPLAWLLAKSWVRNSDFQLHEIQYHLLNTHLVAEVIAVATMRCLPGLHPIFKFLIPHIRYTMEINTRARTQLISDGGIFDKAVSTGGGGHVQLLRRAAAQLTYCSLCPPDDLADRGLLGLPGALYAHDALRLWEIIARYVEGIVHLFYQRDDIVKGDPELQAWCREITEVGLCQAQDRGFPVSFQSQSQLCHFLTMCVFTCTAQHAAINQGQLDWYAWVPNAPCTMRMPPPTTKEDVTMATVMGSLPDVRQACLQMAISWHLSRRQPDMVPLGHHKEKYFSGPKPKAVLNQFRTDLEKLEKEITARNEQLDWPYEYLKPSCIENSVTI
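Purified human 12hLO (150 nM final) in 25 mM Hepes, 0.01% Triton X-100, pH 7.0 was preincubated 15 min at room temperature with compound. Then 40 uM arachidonic acid was added, 30 min. Hydroperoxide was read by Fe-XO absorbance ratio 573/405 nm.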
TDP1 cell CPT = qHTS for Inhibitors of human tyrosyl-DNA phosphodiesterase 1 (TDP1): qHTS in cells in presence of CPT | actives 12% (n = 420,000) | Potency, µM (titrated, usually from 46.2 µM), most hits filed as inhibitors | chicken DT40 Tdp1-/-;hTDP1 cells + 20 nM CPT, ATP luminescence, 48 h; note: nearly all actives have a fitted effect of over 55% in size
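Cell growth measured by CellTiter-Glo luminescence after a minimum 48 h, 37 C compound exposure with 20 nM CPT in Tdp1-knockout DT40 cells stably expressing hTDP1, seeded 400/well; qHTS titration format.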
IL1B secr inh = qHTS for Inhibitors of Inflammasome Signaling: IL-1-beta AlphaLISA Primary Screen; activity change, % at 57.5 µM; THP-1 LPS/ATP IL-1B secretion, AlphaLISA, 16 h; hits give low values; actives 4.7% (n = 360,000); in the data active = activity change below about -50%; inconclusive = mostly about -30% to -49%
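Secreted IL-1B measured by AlphaLISA bead assay after 16 h compound exposure of THP-1 cells; compounds (final up to 57.5 uM) added 1 h before LPS (250 ng/mL) and ATP (1.25 mM) stimulation; lower signal means less secretion.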
HT1080 IDH1KD tx = qHTS for induction of synthetic lethality in tumor cells producing 2HG: qHTS for the HT-1080-IDH1KD cell line | actives 2% (n = 360,000) | Potency, µM (titrated, usually from 46.1 µM), actives largely listed as cytotoxic | AID 686971, 2013 | HT-1080 IDH1 knockdown viability, ATP luminescence, 48 h
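IDH1KD HT-1080 cells, 750/well, RPMI + 5% FBS; compound pinned after 2 h settling; 48 h, 37 °C; CellTiter-Glo luminescence; % activity normalised to DMSO and no-cell wells; curves fitted, classed by r2 and efficacy.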
Large screens that a line does not name were inactive. This is one part of a sample in which hits are shown more often than they occur. Unless noted, calls come from the whole dose curve; as a rule, active = well fitted curve in the direction sought with a large enough effect; inconclusive = small, poorly fitted or top-dose-only effect, or another doubt; inactive = no such curve, though single readings can be large; an effect the other way counts as inactive or inconclusive.

CC(C)Oc1ccc(C(=O)Nc2ccc(C(F)(F)F)oc2=O)cc1	none (no result: DT40 TDP1 no CPT, HT1080-NT tox, TDP1 cell CPT, IL1B secr inh, HT1080 IDH1KD tx)
CCCCNC(=O)c1ccc2nc(CC)c(N(C)Cc3ccc(OC)cc3)n2c1	DT40 TDP1 no CPT inconclusive, TDP1 cell CPT 16µM
COc1ccccc1CNc1nc2ccccc2c2nc(-c3cccc(C)c3)nn12	none (no result: HT1080-NT tox, IL1B secr inh, HT1080 IDH1KD tx)
O=c1[nH]ccn1C1CCN(Cc2ccc(F)cc2)CC1	none (no result: DT40 TDP1 no CPT, HT1080-NT tox, TDP1 cell CPT, IL1B secr inh, HT1080 IDH1KD tx)
COc1cccc(NS(=O)(=O)c2ccc(-c3cc(C)no3)s2)c1	DT40 TDP1 no CPT 23.1µM, 12-LOX inh inconclusive, TDP1 cell CPT inconclusive (no result: HT1080-NT tox, IL1B secr inh, HT1080 IDH1KD tx)
Cc1nn(C)cc1CN1C[C@@H](CO)[C@H](c2ccccn2)C1	none (no result: DT40 TDP1 no CPT, HT1080-NT tox, TDP1 cell CPT, IL1B secr inh, HT1080 IDH1KD tx)
Cc1csc(NC(=O)COc2ccc3c(C)cc(=O)oc3c2)n1	none
CCOC(=O)C1(C)CCCN(C(=O)c2c(-c3ccccc3)noc2C)C1 (configuration not stated)	DT40 TDP1 no CPT inconclusive, TDP1 cell CPT 13µM
COc1cccc(NC(=O)N[C@H]2C[C@@H](C(=O)N(C)CC(N)=O)N(C(=O)c3cnccn3)C2)c1	none (no result: DT40 TDP1 no CPT, HT1080-NT tox, TDP1 cell CPT, IL1B secr inh, HT1080 IDH1KD tx)
CCOC(=O)C1(CCOc2ccccc2)CCN(CC2CC2)CC1	none
CCc1nc2nccc(-c3cc(OC)c(OC)c(OC)c3)n2n1	none (no result: DT40 TDP1 no CPT, HT1080-NT tox, TDP1 cell CPT, IL1B secr inh, HT1080 IDH1KD tx)
C=C(C)c1cccc(C(C)(C)NC(=O)Nn2cnnc2)c1	DT40 TDP1 no CPT 0.82µM
CCOC(=O)C1CC(c2ccccc2)=NN1c1ccccc1 (configuration not stated)	DT40 TDP1 no CPT inconclusive, 12-LOX inh inconclusive, TDP1 cell CPT inconclusive
O=C1c2c(-c3ccc(Br)cc3)noc2CCN1Cc1cn(-c2ccccc2)nn1	DT40 TDP1 no CPT inconclusive, HT1080-NT tox inconclusive, TDP1 cell CPT 20.6µM
CN(CC(=O)Nc1ccccc1Br)C(=O)c1ccccc1OCc1ccc(Cl)cc1	DT40 TDP1 no CPT 18µM, TDP1 cell CPT inconclusive, IL1B secr inh -59
CCN1C(=O)C(O)(CC(=O)c2cccc(-n3cccc3)c2)c2ccccc21 (configuration not stated)	DT40 TDP1 no CPT 16µM, TDP1 cell CPT inconclusive, IL1B secr inh inconclusive
O=C(c1ccc(Cl)cc1)N1CCn2c(nn(-c3cccc(Cl)c3)c2=O)C1	none (no result: DT40 TDP1 no CPT, HT1080-NT tox, TDP1 cell CPT, IL1B secr inh, HT1080 IDH1KD tx)
Nc1ccc(C=Cc2ccc(N)cc2)cc1	DT40 TDP1 no CPT 18.4µM, TDP1 cell CPT 20.6µM, HT1080 IDH1KD tx inconclusive
COc1ccc(S(=O)(=O)Nc2ccccc2OC)cc1NC(=O)Cc1cccs1	DT40 TDP1 no CPT 21µM, TDP1 cell CPT inconclusive
O=C(c1ccc([N+](=O)[O-])o1)N1CCN(c2nc3c(F)cc(F)cc3s2)CC1	DT40 TDP1 no CPT inconclusive, TDP1 cell CPT inconclusive, IL1B secr inh -71.1
CN(Cc1nc2ccccc2[nH]1)S(=O)(=O)c1ccccc1F	none (no result: DT40 TDP1 no CPT, HT1080-NT tox, TDP1 cell CPT, IL1B secr inh, HT1080 IDH1KD tx)
Cc1nc(-c2cccc(F)c2)sc1CCNC(=O)C1CC1	none (no result: DT40 TDP1 no CPT, HT1080-NT tox, TDP1 cell CPT, IL1B secr inh, HT1080 IDH1KD tx)
O=C(CN1CCN(C/C=C/c2ccccc2)CC1)NCc1ccc(Cl)cc1	DT40 TDP1 no CPT 4.6µM, HT1080-NT tox inconclusive, TDP1 cell CPT 5.8µM, HT1080 IDH1KD tx inconclusive
